Compounds with a hit are over-represented: about 1.9% of the library has one in this group of screens.
aSyn yeast inh: qHTS of alpha-syn Inhibitors; Yeast expressing alpha-synuclein, growth rescue, BacTiter-Glo, 24 h; Potency, µM (doses to about 46.1 µM), most hits filed as activators; 370,000 compounds, 0.14% hits; further: nearly all actives have a fitted effect of over 65% in size
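Rescue of yeast growth: cells expressing toxic alpha-synuclein, induced in galactose at OD600 0.02, incubated with compound 24 h at 30 C. ATP luminescence quantified growth; inhibitors of toxicity appear as activators.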
FUS yeast rescue: qHTS for Suppressors of FUS Proteinopathy: Primary screen using FUS-linked yeast assay; Potency, µM (series often up to 76.6 µM), hits mostly activators; 390,000 compounds, 0.24% hits; S. cerevisiae FUS-expressing, growth rescue, OD600, 24 h; further: nearly all actives have a fitted effect of over 55% in size
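Toxicity suppression screen in FUS-yeast. Cells induced with 2% galactose, starting OD 0.005, treated 24hr at 30C with compounds at multiple final concentrations; growth by OD600.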
TDP-43 yeast inh: qHTS of TDP-43 Inhibitors; TDP-43 expressing yeast growth rescue, BacTiter-Glo, 24 h; Potency, µM (top dose mostly 46.1 µM), usual class: activators; 410,000 compounds, 1.8% hits; further: nearly all actives have a fitted effect of over 50% in size
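Growth rescue of TDP-43-toxic yeast measured as ATP luminescence (BacTiter-Glo). Cells grown to mid-log in raffinose, induced in galactose at OD600=0.02, exposed to compound 24 hr at 30 deg C.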
Abeta yeast res: qHTS for compounds that reverse cellular toxicity of Amyloid beta (A-beta) peptide in yeast: Primary Screen | yeast expressing A-beta42, growth rescue, OD600, 48 h; response scale: 0% DMSO, 100% iron-clioquinol control | Potency, µM (titrated, usually from 46.1 µM), hits mostly activators | 410,000 compounds, 0.063% hits; further: nearly all actives have a fitted effect of over 55% in size
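Growth rescue measured by 600 nm absorbance after 48 h yeast culture at 30 C with compound. Values normalized between DMSO and an equimolar ferric chloride plus clioquinol control.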
PTHR1 ag: qHTS for PTHR1 Agonists: Primary Screen; Potency, µM (titrated, usually from 115 µM), actives largely listed as activators; HEK293 GP2 PTHR1 cells, GloSensor cAMP luminescence, 1 h; 410,000 compounds, 0.075% hits; Parathyroid hormone/parathyroid hormone-related peptide receptor (Homo sapiens), Q03431; further: nearly all actives have a fitted effect of over 55% in size
Target sequence (Q03431 whole entry, looked up): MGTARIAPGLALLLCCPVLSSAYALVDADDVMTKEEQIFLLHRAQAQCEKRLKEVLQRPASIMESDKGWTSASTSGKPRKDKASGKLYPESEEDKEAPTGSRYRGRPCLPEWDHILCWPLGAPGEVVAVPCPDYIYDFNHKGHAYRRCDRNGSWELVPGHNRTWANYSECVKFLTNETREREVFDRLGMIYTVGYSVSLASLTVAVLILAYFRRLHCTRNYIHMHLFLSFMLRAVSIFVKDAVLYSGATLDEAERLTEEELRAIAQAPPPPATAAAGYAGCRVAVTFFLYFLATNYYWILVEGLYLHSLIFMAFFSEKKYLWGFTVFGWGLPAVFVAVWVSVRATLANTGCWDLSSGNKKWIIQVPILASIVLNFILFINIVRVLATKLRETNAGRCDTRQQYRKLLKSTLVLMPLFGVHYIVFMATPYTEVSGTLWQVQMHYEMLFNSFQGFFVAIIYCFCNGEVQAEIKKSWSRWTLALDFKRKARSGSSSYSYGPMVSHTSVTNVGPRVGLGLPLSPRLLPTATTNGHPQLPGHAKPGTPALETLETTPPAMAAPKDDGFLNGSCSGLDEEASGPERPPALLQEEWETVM
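HEK-293-derived GP2 cells expressing PTHR1 and a GloSensor cAMP reporter, 3,000/well, plated overnight, given luciferin plus IBMX (each 0.5 mM as added) for 1 h at 37 °C, then compound for 1 h at 37 °C. Luminescence was read after 15 min at room temperature.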
LDHA block: qHTS assay for inhibitors of human lactate dehydrogenase | L-lactate dehydrogenase A chain (Homo sapiens), P00338 | purified LDHA, NADH/diaphorase-resazurin fluorescence; stronger effect = lower value | activity change, % (values are at about 110 or 230 µM) | 480,000 compounds, 0.15% hits | AID 1347041, 2019; in the data active means activity change below about -30%; inconclusive means mostly about -25% to -30%
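Enzyme activity of human lactate dehydrogenase 5 (2 nM; 0.06 mM NADH, 0.2 mM pyruvate, 5 min, RT) is measured via a resazurin/diaphorase fluorescence readout of residual NADH.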
Each line names hits and unclear results; the compound was inactive in the other large screens. Unless noted, the call rests on the fitted dose curve; in most records, active means well fitted curve in the direction sought with a large enough effect; inconclusive means small, poorly fitted or top-dose-only effect, or another doubt; inactive means no such curve, though single readings can be large; an effect the other way counts as inactive or inconclusive.

COc1c(Cl)cc(C(N)=O)cc1Cl	none (no result: aSyn yeast inh, FUS yeast rescue, TDP-43 yeast inh, Abeta yeast res, PTHR1 ag)
O=c1c2c3c(sc2nc2n1CCCC2)CCCCC3	TDP-43 yeast inh inconclusive
O=C(CSc1ncnc2ccccc12)Nc1cc(Cl)ccc1Cl	none (no result: aSyn yeast inh, FUS yeast rescue, TDP-43 yeast inh, Abeta yeast res, PTHR1 ag)
Cc1ccc(N(CC(=O)N2CCN(c3ccc(Cl)cc3)CC2)S(=O)(=O)c2c(C)noc2C)cc1	Abeta yeast res inconclusive (no result: aSyn yeast inh)
Cc1[nH]nc(Nc2ccc(C(C)C)cc2)c1[N+](=O)[O-]	TDP-43 yeast inh 12.6µM
Cc1ccc(CNC(=O)CCc2ncc(-c3c(F)cccc3F)o2)cc1	none (no result: aSyn yeast inh, FUS yeast rescue, TDP-43 yeast inh, Abeta yeast res, PTHR1 ag)
CC(C)C(=O)NC(c1ccc(Cl)cc1Cl)c1ccc2cccnc2c1O (stereo not given)	aSyn yeast inh inconclusive, TDP-43 yeast inh 25µM
O=C(Nc1ccccc1)N1N=CCC1c1ccccc1 (stereo not given)	none
CCCc1ccc(-c2cc(NC(=O)CSc3n[nH]c(N)n3)n(-c3ccccc3)n2)cc1	FUS yeast rescue inconclusive, PTHR1 ag 15.8µM
COc1cccc(CNC(=O)CC2CCN(C(=O)c3[nH]c(C)cc3C)CC2)c1	none (no result: aSyn yeast inh, FUS yeast rescue, TDP-43 yeast inh, Abeta yeast res, PTHR1 ag)
O=C(O)/C=C/C(=O)Nc1ccc2c(c1)C(=O)c1ccccc1C2=O	aSyn yeast inh 22µM, TDP-43 yeast inh inconclusive, Abeta yeast res inconclusive
O=C1CSC(c2cccc(Cl)c2Cl)N1c1ccccn1 (stereo not given)	TDP-43 yeast inh 14.1µM
c1ccc(-c2cnc(CSc3ncnc4sccc34)o2)cc1	TDP-43 yeast inh 22µM
O=C(Nc1nc2ccsc2c(=O)s1)C1CCC1	TDP-43 yeast inh 10µM
O=[N+]([O-])c1cc(Br)c(Nc2ccccc2)c([N+](=O)[O-])c1	TDP-43 yeast inh 3.5µM
COc1cccc(CC(=O)NC(c2cccs2)C2CCCC2)c1 (stereo not given)	none (no result: aSyn yeast inh, FUS yeast rescue, TDP-43 yeast inh, Abeta yeast res, PTHR1 ag)
CCOc1ccccc1NS(=O)(=O)c1ccc(Br)s1	aSyn yeast inh 14.1µM
Cc1ccc(/C=C/C(=O)N2CC(C)CC(C)C2)o1 (stereo not given)	TDP-43 yeast inh 25µM
OCCCn1c(C2CCCN2c2nc(-c3ccc(F)cc3)cs2)nc2cc(Cl)c(Cl)cc21 (stereo not given)	FUS yeast rescue 35µM
O=C(CN1CCCCCC1)Nc1nc(-c2ccccc2)cs1	none (no result: aSyn yeast inh, FUS yeast rescue, TDP-43 yeast inh, Abeta yeast res, PTHR1 ag)
COc1ccc(C(=O)O/N=C(\N)c2ccc(Cl)cc2)cc1	TDP-43 yeast inh inconclusive
Cc1ccc(N(CC(=O)N2CCN(c3cc(C)ccc3C)CC2)S(=O)(=O)c2c(C)nn(C)c2C)cc1	FUS yeast rescue inconclusive, TDP-43 yeast inh 35µM (no result: aSyn yeast inh)
COc1ccc(NC(=O)Cc2ccccc2)cn1	none
O=C1/C(=C/c2cccc(Br)c2)SC(=S)N1CCC(=O)N(CCO)c1ccccc1	none
CCOC(=O)c1c(C)n(C)c2ccc(OCC(O)Cn3nc(C)c(Br)c3C)cc12 (stereo not given)	FUS yeast rescue inconclusive, TDP-43 yeast inh 16µM
O=C(CC1(O)C(=O)N(Cc2ccccc2Cl)c2ccccc21)c1ccco1 (stereo not given)	none
Cc1ccc(NC(=O)C(Cc2ccccc2)n2cccc2)cc1 (stereo not given)	none
Cc1nc(Sc2ccccc2)c(C#N)c(C)c1[N+](=O)[O-]	TDP-43 yeast inh 7.08µM, Abeta yeast res inconclusive
C(=N\Nc1nc(-c2ccccn2)nc2ccccc12)/c1ccccc1	aSyn yeast inh 13µM (no result: FUS yeast rescue, TDP-43 yeast inh, Abeta yeast res, PTHR1 ag)
CCCCN1C(=O)C(CC(=O)NCCCCc2ccccc2)CC(C(=O)N2CCOCC2)=C1C (stereo not given)	aSyn yeast inh 20µM

Screening results deposited in PubChem by National Center for Advancing Translational Sciences (NCATS).
